Screen size: about 2,200 compounds; about 530 (24%) were called active. A selection follows. Measured potencies and affinities stand elsewhere. A number with no mark means an inactive call.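 How the source made its calls: active means inhibition above a set limit at one or more concentrations of the dose series; inactive means inhibition under that limit at every dose.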
Assay: S. Typhimurium nonspecific reporter signal inhibition – Salmonella Typhimurium, GFP fluorescence, counter-screen for PhoP regulon inhibitor project, dose response (AID 2401);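 further: S. typhimurium with Mg-insensitive nmpC-GFP reporter grown at 10 µM Mg2+; drop in reporter fluorescence reflects general culture growth inhibition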
Conditions: 4 h; series mostly up to 150 µM; inhibition: at the top concentration

Q: With `Cc1ccc(-c2nnn(CC(=O)Nc3ccccc3-c3ccccc3)n2)c(-n2cnnn2)c1` as the compound, how does the “inhibition” value read?
A: 1.9%

Q: For `Cc1cc(Nc2ccc(Cl)cc2)nc(N)n1`, which “inhibition” value is on record?
A: 32.1%

Q: With `CC(C)(C)c1nn(-c2ccccc2)c2[nH]c(=O)c(CNCc3ccco3)cc12` as the compound, how does the “inhibition” value read?
A: -17.9%

Q: Which “inhibition” value does the source give for `CC1(C)SC(=S)N(NC(=O)Nc2ccccc2)C1N(O)C(=O)Nc1ccccc1` (stereo unspecified) here?
A: -13.4%

Q: For `Cc1ccc(Nc2cc(C)nc3nc(C)nn23)cc1`, which “inhibition” value is on record?
A: -17.3%

Q: Which “inhibition” value does the source give for `COc1ccc2c(c1)cc1n2CCN2CCCN=C12` here?
A: 13.7%

Q: With `O=P(Cc1cc[n+]([O-])cc1)(c1ccccc1)c1ccccc1` as the compound, how does the “inhibition” value read?
A: -29.2%

Q: With `CCOC(=O)CCCNC(=O)COC(=O)CCC(=O)c1ccc(F)cc1` as the compound, how does the “inhibition” value read?
A: 3.03%

Q: For `CCCCn1cnc2c(cnn2-c2ccc(F)cc2)c1=O`, which “inhibition” value is on record?
A: -17.3%

Q: For `Cc1cccnc1NC(=O)CCCN1C(=O)c2ccccc2C1=O`, which “inhibition” value is on record?
A: 6.01%

Q: Which “inhibition” value does the source give for `O=C(CCN1C(=O)COc2ccccc21)NCCN1CCOCC1` here?
A: -16.8%

Q: For `COc1cccc(/C=N/n2c(C)nc3ccccc32)c1OC`, which “inhibition” value is on record?
A: -14%

Q: With `NC(N)=Nc1nc(C2COc3ccccc3O2)cs1` (stereo unspecified) as the compound, how does the “inhibition” value read?
A: 35.6%

Q: With `Cc1cc(-c2csc(N)n2)c(C)n1C` as the compound, how does the “inhibition” value read?
A: 23.3%

Q: For `Cc1ccc(-n2c(C)cc(-c3csc(N)n3)c2C)cc1`, which “inhibition” value is on record?
A: 39.9% [at 75 µM]

Q: Which “inhibition” value does the source give for `Nc1nc(-c2ccc(Br)cc2)cs1` here?
A: -12.1%

Q: With `CN(C(=O)C1CCOC1)c1nnc(-c2ccccn2)s1` (stereo unspecified) as the compound, how does the “inhibition” value read?
A: -15.8%

Q: Which “inhibition” value does the source give for `COc1ccc(-c2cc(C(=O)Nc3cc(C)n(Cc4ccc(Cl)cc4)n3)no2)cc1OC` here?
A: -13.3%

Q: With `COc1cc(S(=O)(=O)N2CCCCC2)ccc1NC=O` as the compound, how does the “inhibition” value read?
A: -0.23%

Q: With `CC1(C)CC2CC(C)(CN2C(=O)COC(=O)c2n[nH]c(=O)c3ccccc23)C1` (stereo unspecified) as the compound, how does the “inhibition” value read?
A: -15.4%

Q: For `O=C1Nc2ccccc2C12OCC1(CO2)COC2(OC1)C(=O)Nc1ccccc12` (stereo unspecified), which “inhibition” value is on record?
A: 15.1%

Q: For `NCCCCCc1nnc(SCc2ccc(Cl)cc2Cl)o1`, which “inhibition” value is on record?
A: 16.6%

Q: For `O=C(Nc1ccc(O)cc1)c1cc2n(n1)C(C(F)(F)F)CC(c1ccco1)N2` (stereo unspecified), which “inhibition” value is on record?
A: -2.81%

Q: With `O=C(c1cc(-c2cccs2)nc2ccccc12)N1CCN(c2ccccc2O)CC1` as the compound, how does the “inhibition” value read?
A: 16.9%

Q: For `O=C(O)CCc1nn2c3ccccc3n(CCN3CCCCC3)c2nc1=O`, which “inhibition” value is on record?
A: -3.63%

Q: For `Cc1ccc(Nc2cc(=O)[nH]c(=O)[nH]2)c(C)c1`, which “inhibition” value is on record?
A: 24.1%

Q: Which “inhibition” value does the source give for `O=C(O)C1CCC(N2C(=O)C3CCCCC3C2=O)CC1` (stereo unspecified) here?
A: -2.47%

Q: With `Cc1cc(C(=O)CSc2nnnn2C)c(C)n1-c1ccc2c(c1)OCCO2` as the compound, how does the “inhibition” value read?
A: -3.11%

Q: With `Cc1ccc(-c2cc(C(=O)Nc3nccs3)c3ccccc3n2)o1` as the compound, how does the “inhibition” value read?
A: 15.4%

Q: Which “inhibition” value does the source give for `O=C(OCc1ccccc1)Oc1cncc(C(=O)O)c1` here?
A: 3.03%

Q: Which “inhibition” value does the source give for `C=COC(=O)CSc1snc(SCC(=O)OC)c1C#N` here?
A: -0.38%

Q: With `C=CCSc1ncnc2sc(C)c(C)c12` as the compound, how does the “inhibition” value read?
A: 2.54%

Q: For `COc1ccc(NC(=O)CCNS(=O)(=O)c2ccc3c(c2)CCC(=O)N3)cc1`, which “inhibition” value is on record?
A: -5.16%

Q: For `CN1CCCC(OC(=O)c2ccc3c(c2)OCCO3)C1` (stereo unspecified), which “inhibition” value is on record?
A: -6.95%

Q: With `N#Cc1ccc(N=c2ssnc2Cl)cc1` as the compound, how does the “inhibition” value read?
A: -3.37%

Q: Which “inhibition” value does the source give for `CC(C)(C)n1ncc2c(=O)n(CC(=O)Nc3ccc4c(c3)OCO4)cnc21` here?
A: 0.07%

Q: Which “inhibition” value does the source give for `N=c1n(CC(=O)c2ccc([N+](=O)[O-])cc2)c2ccccc2n1Cc1ccccc1` here?
A: -6.91%

Q: Which “inhibition” value does the source give for `Cc1ccccc1Cn1c(=N)n(CC(=O)c2ccco2)c2ccccc21` here?
A: -25%

Q: With `Cc1ccc(/C=C/c2ccc(=O)n(Cc3ccccc3Cl)n2)cc1` as the compound, how does the “inhibition” value read?
A: -10.7%

Q: For `COc1ccc(-n2c(=O)c3ccccc3n(CC(=O)Nc3cc(C)on3)c2=O)cc1OC`, which “inhibition” value is on record?
A: -20.3%

Q: With `Cc1cc(-c2c(C)n([O-])c(C)c(C)[n+]2=O)ccc1F` as the compound, how does the “inhibition” value read?
A: -19%

Q: Which “inhibition” value does the source give for `CCOC(=O)c1c(-c2ccc(C)o2)csc1N` here?
A: -7.66%

Q: With `CCOC(=O)c1ccccc1C(=O)N1CCOCCOCCOCC1` as the compound, how does the “inhibition” value read?
A: -15.8%

Q: For `COc1ccc(C(=O)Nn2c(SCC(=O)N3CCC(C)CC3)nc3ccccc3c2=O)cc1`, which “inhibition” value is on record?
A: -0.43%

Q: Which “inhibition” value does the source give for `Cc1ccc2nc(C)c(CN3CCN(c4ccc([N+](=O)[O-])cc4Cl)CC3)n2c1` here?
A: 12.8%

Q: Which “inhibition” value does the source give for `Cc1ccc(NS(=O)(=O)c2ccc(N3C(=O)CCC3=O)cc2)cc1` here?
A: -30.7%

Q: For `O=S(=O)(Nc1ccc2c(c1)nc1n2CCN(Cc2ccccc2)C1)c1ccc(F)cc1`, which “inhibition” value is on record?
A: -2.47%

Q: For `CSc1cccc(NC(=O)COc2cccc3ccccc23)c1`, which “inhibition” value is on record?
A: 6.13%

Q: Which “inhibition” value does the source give for `O=S(=O)(NC1=NCCCCC1)c1cccs1` here?
A: -13.8%

Q: For `O=C1CSc2ccccc2N1Cc1ccc(F)cc1`, which “inhibition” value is on record?
A: -25.6%

Q: With `O=C(c1ccccc1S(=O)(=O)NCc1ccccc1)N1CCCC1` as the compound, how does the “inhibition” value read?
A: -22.7%

Q: With `COc1ccc(C2CC(c3ccccc3)=NN2c2ccc(/C=N/NC(=O)c3ccncc3)cc2)cc1` (stereo unspecified) as the compound, how does the “inhibition” value read?
A: 16.4%

Q: With `NC(=O)c1c(N)sc2c1CCCCC2` as the compound, how does the “inhibition” value read?
A: 12.1%

Q: For `CCOC(=O)C1=C(C)NC(=S)NC1c1ccc(OC(=O)c2ccco2)cc1` (stereo unspecified), which “inhibition” value is on record?
A: -2.57%

Q: For `Cn1c(C(O)c2ccc(Br)cc2)nc(Cl)c1Cl` (stereo unspecified), which “inhibition” value is on record?
A: -2.83%

Q: Which “inhibition” value does the source give for `CN(C)C=NC(=O)c1[nH]c2ccc(Cl)cc2c1-c1ccccc1` here?
A: -5.43%

Q: With `Clc1ccc(OCCN2CCN(c3ncnc4sccc34)CC2)cc1` as the compound, how does the “inhibition” value read?
A: -6.81%

Q: For `O=C(Cc1ccc(Cl)cc1)NNS(=O)(=O)c1ccc([N+](=O)[O-])cc1`, which “inhibition” value is on record?
A: 0%

Q: Which “inhibition” value does the source give for `N[C@H](CSCc1ccccc1)C(=O)Nc1ccc([N+](=O)[O-])cc1` here?
A: -8.41%

Q: Which “inhibition” value does the source give for `O=C(O)CCCCCN1C(=O)c2ccc(C(=O)O)cc2C1=O` here?
A: -20.1%

Q: Which “inhibition” value does the source give for `CCOC(=O)c1c(C)[nH]c(C)c1C(=O)CSc1ncccn1` here?
A: -16.1%

Q: For `COc1ccc(NC(=O)CSc2nccn2-c2ccccc2)cc1`, which “inhibition” value is on record?
A: -15.4%

Q: For `COc1cc(OC)c(NC(=O)Nc2ccc(OC)c(OC)c2)cc1Cl`, which “inhibition” value is on record?
A: 10.1%

Q: For `O=[N+]([O-])c1nn(-c2cccc(Cl)c2)n(O)c1=NCc1cccnc1`, which “inhibition” value is on record?
A: 5.14%

Q: Which “inhibition” value does the source give for `O=c1c(Cl)c(Cl)cnn1-c1ccccc1` here?
A: 18.9%

Q: Which “inhibition” value does the source give for `CC1(C)CC(=O)C(C=Nc2ccc(Cl)cn2)=C(O)C1` here?
A: 7.22%

Q: For `Cn1cccc1CC(=O)NNC(=S)Nc1ccc(Cl)cc1`, which “inhibition” value is on record?
A: 8.8%

Q: Which “inhibition” value does the source give for `Cc1cn([C@H]2C[C@H](N=[N+]=[N-])[C@@H](CO)O2)c(=O)[nH]c1=O` here?
A: -4.31%

Q: With `Cc1c(C)n(Cc2ccccc2)c2ncnc(NN)c12` as the compound, how does the “inhibition” value read?
A: 9.09%

Q: Which “inhibition” value does the source give for `CCOCc1nnc(NC(=O)COC)s1` here?
A: -6.16%

Q: With `O=c1c2ccccc2nnn1Cc1ccccn1` as the compound, how does the “inhibition” value read?
A: 4.75%

Q: With `c1ccc(Oc2cc(-c3ccccc3)ncn2)cc1` as the compound, how does the “inhibition” value read?
A: -7.11%

Q: For `Oc1ccccc1NCC(O)Cn1ccc2ccccc21` (stereo unspecified), which “inhibition” value is on record?
A: 15.1%

Q: Which “inhibition” value does the source give for `Cc1ccc2nc(Cc3ccc(N)cc3)[nH]c2c1` here?
A: 29.3%

Q: Which “inhibition” value does the source give for `CCOc1ccc(S(=O)(=O)Nc2ccc(C(=O)N/N=C/c3c(C)nn(-c4ccccc4)c3N3CCCC3)cc2)cc1` here?
A: 17.9%

Q: Which “inhibition” value does the source give for `COc1ccccc1NS(=O)(=O)c1cccc(C(=O)N/N=C/c2c(C)nn(-c3ccccc3)c2N2CCCC2)c1` here?
A: 6.1%

Reference: PubChem BioAssay AID2401 (Southern Research Specialized Biocontainment Screening …, 2010)
